Source: PubChem BioAssay (NCATS)
Activity calls are given as the source filed them. The call rests on the fitted dose curve; in most records, active means well fitted curve in the direction sought with a large enough effect; inconclusive means small, poorly fitted or top-dose-only effect, or effect the other way, or another doubt; inactive means no such curve, though single readings can be large or run the other way.

Test: qHTS for Inhibitors of Cell Surface uPA Generation: Validation Assay (AID 493164);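 further: RAW 264.7 macrophage cells exposed to compound for 18 h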
Conditions: mouse cells, plasminogen activation; series mostly up to 38.3 µM
Source text: NIH Chemical Genomics Center [NCGC]
NIH Molecular Libraries Probe Centers Network [MLPCN]
Assay Submitter (PI): Thomas Bugge
The overall objective of this project is to perform a quantitative high throughput screen (qHTS) to identify novel compounds that inhibit the generation of cell surface urokinase activity. The urokinase plasminogen activator (uPA) is one of the two primary endogenous systems that mediate plasminogen activation into plasmin. Members of this system, including uPA and its receptor (uPAR), are overexpressed in several malignant tumors. This system plays a major role in adhesion, migration, invasion and metastasis of cancer cells. Small molecule inhibitors of the uPA system will serve as probes to understand the molecular mechanisms of the uPA cascade and better understanding the microenvironmental circumstances that facilitate the activation of plasminogen by uPA, and finally may provide novel candidate agents for anticancer drug therapy.
[…] […] Upon inhibition of the uPA activation cascade, the subsequent cell surface uPA activity-dependent translocation of LF into the cytoplasm is inhibited. ATP-Lite is used to measure intracellular ATP concentrations, which remain increased if LF entry into the cytoplasm is inhibited. This validation assay was performed using a small set of validation compounds.
uPA assay protocol summary:
RAW 264.7 cells were maintained in DMEM medium (Invitrogen, Carlsbad, CA) at 37C under a humidified atmosphere containing 5% CO2 and 95% air. The medium contained 10% FBS, 1 mM sodium pyruvate and 50 U/ml penicillin/streptamycin (Invitrogen, Carlsbad, CA). All compounds were screened as 7-point titration from 2.45 nM to 38.3 uM final concentration. The assay was performed in 1536-well format plate as follows:
1.Dispensing RAW 264.7 cells into 1536-well, white walled tissue culture plates at a density of 4000 cells/well (4 uL).
2.Incubation at 37 C in a 5% CO2 incubator overnight.
3.Serially diluting compounds (1:5 serial dilution; 0.0024 uM to […] final concentration) in 23 nl DMSO.
5.Incubating the compound and reagent-treated plates for 18 hours at 37 C in a 5% CO2 incubator.
6.Adding ATP-Lite (3 ul).
7.Reading plates by ViewLux with an exposure length of 5 seconds.

Row | Structure (SMILES) | outcome
1 | c1ccc(C2CN3CCSC3=N2)cc1 (stereo not given) | inactive
2 | NCCCCN=C(N)N | inactive
3 | O=C(O)/C(=C/c1c(C(=O)O)[nH]c2cc(Cl)cc(Cl)c12)c1ccccc1 | inactive
4 | O=C(O)/C=C/c1cnc[nH]1 | inactive
5 | c1ccc2nc(C3=NCCN3)ccc2c1 | inactive
6 | CC(C)NCC(O)COc1ccc(CC(N)=O)cc1 (stereo not given) | inactive
7 | NOCC(=O)O | inactive
8 | CC(N)=O | inactive
9 | NCC(O)C1CCCCCCC1 (stereo not given) | inactive
10 | CC(C)C[C@H](NC(=O)C1OC1C(=O)O)C(=O)NCCCCN=C(N)N (stereo not given in full) | inactive
11 | Cn1cc(C(F)(F)F)nc1-c1ccc(OCC(O)CNCCOc2ccc(O)c(C(N)=O)c2)cc1 (stereo not given) | inactive
12 | CC1C(=O)N(C)C(=O)c2nc[nH]c21 (stereo not given) | inactive
13 | CC(=O)NNC(=O)N1Cc2ccccc2Oc2ccc(Cl)cc21 | inactive
14 | NS(=O)(=O)c1cccc2c1c([N+](=O)[O-])cc1nc(O)c(O)nc12 | inactive
15 | CCCCCCCCCC[Si](C)(C)CCC(=O)NC(Cc1ccc(C)cc1)c1ccccc1 (stereo not given) | inactive
16 | O=c1cc(O)cc(/C=C/c2ccc(O)c(O)c2)o1 | inactive
17 | CC(N)=NCCCC[C@@H](N)C(=O)O | inactive
18 | CCCC(=O)NCCc1c2n(c3ccc(OC)cc13)CCCc1ccccc1-2 | inactive
19 | O=c1[nH]c(=O)c2nc3ccccc3nc2[nH]1 | inactive
20 | CN(C)CCC(c1ccc(Br)cc1)c1ccccn1 (stereo not given) | inactive

Row | Structure (SMILES) | outcome
21 | O=C(O)Cc1ccc(O)c(O)c1 | inactive
22 | CNc1cc(NS(=O)(=O)c2ccc(N)cc2)nc(NC)n1 | inactive
23 | Cc1nc2c(OCc3ccccc3)cccn2c1CC#N | inactive
24 | Cn1c(=O)c2[nH]c(-c3ccc(S(=O)(=O)O)cc3)nc2n(C)c1=O | inactive
25 | CC(C)[C@@H]1CC[C@@H](C)C[C@@H]1P(=O)(c1ccccc1)c1ccccc1 | inactive
26 | c1ccc(C(NCCNC(c2ccccc2)c2ccccc2)c2ccccc2)cc1 | inactive
27 | COc1ccc(-c2ccc(N)[n+](CCCC(=O)O)n2)cc1 | inactive
28 | CCCc1c(OCCCOc2ccc(OCC(=O)O)cc2)ccc(C(C)=O)c1O | inactive
29 | CCN1C(=O)C=CC1=O | inactive
30 | CCn1c(=O)[nH]c2cc(Cl)c(Cl)cc21 | inactive
31 | c1ccc2c(c1)CCC[C@H]2Nc1nc2ccccc2[nH]1 | inactive
32 | Nc1ncnc2c1nc(Sc1ccc(Cl)cc1)n2[C@H]1OC2COP(=O)(O)O[C@@H]2C1O (stereo not given in full) | inactive
33 | N[C@H](C(=O)O)[C@H]1C[C@@H]1C(=O)O | inactive
34 | O=C(O)C1CCNCC1 | inactive
35 | CN1Cc2sccc2C(c2ccc(O)c(O)c2)C1 (stereo not given) | inactive
36 | NC1CCN(O)C1=O (stereo not given) | inactive
37 | NC1(C(=O)O)CCc2cc(C(=O)O)ccc21 (stereo not given) | inactive
38 | CCCCCC(O)CCCC(=O)O (stereo not given) | inactive
39 | C=CC[C@H](N)C(=O)O | inactive
40 | Cn1c(=O)[nH]c2ncn(C)c2c1=O | inactive
